Sampled rows, rich in hits. Any-hit rate of the full collection: about 18%.
DT40 TDP1 no CPT = qHTS for Inhibitors of human tyrosyl-DNA phosphodiesterase 1 (TDP1): qHTS in cells in absence of CPT; hit rate 15% among 420,000; Potency, µM (doses to about 46.2 µM), for inactives: at the highest dose activity change, negative = growth inhibition, most hits filed as inhibitors; DT40 Tdp1-/- hTDP1 cells, no CPT, ATP luminescence, 48 h; AID 686978, 2013; also: potency is read from the fitted curve at half-maximal effect; % is scaled to controls: 0 for no effect and ±100 for the full control effect; nearly all actives have a fitted effect of over 55% in size
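Seeded 400 DT40-hTDP1 cells/well (vehicle DMSO, no 20 nM CPT); pinned compounds; ≥48 hr at 37 °C; CellTiter-Glo luminescence as viability measure.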
TDP1 block = blocks human tyrosyl-DNA phosphodiesterase 1; Q9NUW8; recombinant TDP1, AlphaScreen DNA substrate cleavage; Potency, µM (titrated, usually from 130 µM), for the others: at the top dose activity change, negative = inhibition, usual class: inhibitors; hit rate 0.28% among 350,000; also: potency is read from the fitted curve at half-maximal effect; % is scaled to controls: 0 for no effect and ±100 for the full control effect; nearly all actives have a fitted effect of over 40% in size
Target sequence (Q9NUW8 whole entry, looked up): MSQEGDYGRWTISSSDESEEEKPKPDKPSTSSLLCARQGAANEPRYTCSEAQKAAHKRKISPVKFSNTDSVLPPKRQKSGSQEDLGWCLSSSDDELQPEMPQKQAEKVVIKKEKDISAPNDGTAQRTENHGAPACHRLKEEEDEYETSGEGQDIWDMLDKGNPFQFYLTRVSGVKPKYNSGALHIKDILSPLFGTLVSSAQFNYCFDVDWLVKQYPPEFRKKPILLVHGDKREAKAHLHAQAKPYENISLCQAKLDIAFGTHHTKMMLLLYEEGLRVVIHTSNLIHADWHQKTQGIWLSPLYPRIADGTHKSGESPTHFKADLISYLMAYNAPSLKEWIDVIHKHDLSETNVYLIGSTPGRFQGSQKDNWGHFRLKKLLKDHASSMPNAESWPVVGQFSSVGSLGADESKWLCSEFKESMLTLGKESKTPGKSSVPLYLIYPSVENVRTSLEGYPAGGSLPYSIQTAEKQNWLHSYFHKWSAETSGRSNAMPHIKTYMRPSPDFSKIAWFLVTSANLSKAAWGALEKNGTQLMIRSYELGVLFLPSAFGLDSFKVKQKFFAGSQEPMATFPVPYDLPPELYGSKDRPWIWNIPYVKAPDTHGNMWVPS
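Recombinant human Tdp1 (E. coli-expressed, 1 nM final) preincubated with compounds 15 min at room temperature, then 5'-biotin/3'-phosphotyrosine-FITC DNA substrate (15 nM final) added for 5 min. AlphaScreen beads (10 ug/ml final) added 10 min; cleavage lowers signal.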
DT40 TDP1 CPT = DT40-hTDP1 cell growth loss with CPT | chicken DT40 Tdp1-/-;hTDP1 cells + 20 nM CPT, ATP luminescence, 48 h | Potency, µM (titrated, usually from 46.2 µM), without a hit: at the highest dose activity change, negative = growth inhibition, usual class: inhibitors | hit rate 12% among 420,000; also: potency is read from the fitted curve at half-maximal effect; % is scaled to controls: 0 for no effect and ±100 for the full control effect; nearly all actives have a fitted effect of over 55% in size
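Chicken DT40 Tdp1-/- cells complemented with human TDP1, 400 cells/well, exposed to compounds plus 20 nM camptothecin for at least 48 h at 37 C; viability read as ATP content by CellTiter-Glo luminescence.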
HepG2 tox = kills HepG2 cells in TGF-b inhibitor counter-screen. HepG2 CAGA-GFP viability, ATP luminescence, 18 h. hit rate 0.76% among 410,000. Potency, µM (doses to about 46.1 µM), inactives show at the top dose activity change, negative = cytotoxicity, actives largely listed as cytotoxic; also: potency is read from the fitted curve at half-maximal effect
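CellTiter-Glo luminescence gave cytotoxicity after 18 hours at 37 degrees C. The cells were HepG2 CAGA-GFP in 1% FBS DMEM, stimulated with 500 pg/mL TGF-beta after compound addition. %Activity was normalised to no-cell wells (complete cell-killing) and DMSO (no toxicity), and curves were fitted and classified.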
IL1B secr inh = blocks inflammasome-driven IL-1 beta release. THP-1 LPS/ATP IL-1B secretion, AlphaLISA, 16 h; stronger effect = lower value. hit rate 4.7% among 360,000. activity change, % at 57.5 µM; in the data active = activity change below about -50%; inconclusive = mostly about -30% to -49%; also: % is scaled to controls: 0 for no effect and ±100 for the full control effect
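Secreted IL-1B measured by AlphaLISA bead assay after 16 h compound exposure of THP-1 cells; compounds (final up to 57.5 uM) added 1 h before LPS (250 ng/mL) and ATP (1.25 mM) stimulation; lower signal means less secretion.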
TGFb SMAD3 inh = blocks TGF-b signaling. HepG2 CAGA-GFP TGF-b/SMAD3 reporter, GFP fluorescence, 18 h; TGF-beta stimulated, 500 pg/mL final. Potency, µM (top dose mostly 46.1 µM), without a hit: at the highest dose activity, negative = inhibition, most hits filed as inhibitors. hit rate 1.2% among 410,000; also: potency is read from the fitted curve at half-maximal effect; % is scaled to controls: 0 for no effect and ±100 for the full control effect; nearly all actives have a fitted effect of over 65% in size
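TGF-beta reporter screen: HEPG2 CAGA-GFP, 1% FBS, 500 pg/mL TGF-beta final, 18 h; per-cell GFP summed per well; curves fitted and categorized by class.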
* hit, by the source's call; ? = inconclusive; · = no result given; [ ] = dose if it differs, or a comment. Unless noted, calls follow the shape of the dose curve; as a rule, active = well fitted curve in the direction sought with a large enough effect; inconclusive = small, poorly fitted or top-dose-only effect, or another doubt; inactive = no such curve, though single readings can be large; an effect the other way counts as inactive or inconclusive.

SMILES | DT40 TDP1 no CPT | TDP1 block | DT40 TDP1 CPT | HepG2 tox | IL1B secr inh | TGFb SMAD3 inh
CSc1ncc(CN2CCCC(C(=O)c3ccc(C(C)(C)C)cc3)C2)cn1 (stereo not given) | 23.1µM* | 3.6% | 16.4µM* | -19.2% | 20.9 | -24.5%
CCCOc1ccc(CNC(=O)c2ccc(C)c(-n3c(C)nc4cccnc43)c2)cc1 | ? | 0.0% | ? | -3.0% | · | ?
Cc1ccc(S(=O)(=O)Nc2ccc3c(c2)OCCO3)cc1C | 18.4µM* | 8.4% | ? | -1.0% | -2.6 | -8.6%
CCN(CC)S(=O)(=O)c1ccc(C(=O)Nc2nc3c(Cl)cc(Cl)cc3s2)cc1 | 16.4µM* | 2.7% | ? | -23.1% | · | ?
CC(C)(C)c1ccc(C(=O)NNC(=S)NCc2ccco2)cc1 | 23.1µM* | 10.3% | ? | -2.6% | 15.2 | -11.4%
O=c1c(Cl)c(Cl)cnn1Cc1ccccc1Cl | 1.03µM* | -2.4% | 2.59µM* | -104.1% | -99.8* | ?
Cc1ccc(-c2noc(CCC(=O)NC3CCCc4ccccc43)n2)cc1 (stereo not given) | 2.31µM* | 8.7% | 9.2µM* | -25.2% | -12.2 | ?
O=C(CN1CCN(S(=O)(=O)c2ccc(Br)cc2)CC1)Nc1ccc2c(c1)OCCO2 | -7.5% | 10.9% | -5.0% | -22.0% | 7.6 | -5.7%
COc1ccc(OC)c(C2CC(=O)Oc3c2c(=O)n(C)c2ccccc32)c1 (stereo not given) | -5.8% | 4.5% | -18.1% | -4.1% | · | 8.0%
Oc1ccc2ccccc2c1C=NNc1ccccn1 | 4.61µM* | · | 3.26µM* | -35.0% | 126.5 | ?
CCOc1ccc(CCNC(=O)c2cc3cc4ccc(OC)cc4nc3s2)cc1OCC | ? | 2.5% | -45.2% | -8.1% | · | -19.1%
O=C(CSc1nnc(CNC(=O)c2ccccc2F)n1-c1ccccc1)Nc1ccccc1F | -7.4% | -2.3% | 2.2% | -12.7% | · | -1.7%
COc1cc(NC(=O)c2cc(C)no2)cc(OC)c1OC | -9.8% | · | 7.8% | 4.7% | -8.8 | 4.9%
CN(C)CCOc1ccc2c(c1)C(=O)C(=Cc1ncc([N+](=O)[O-])n1C)C2 | 0.13µM* | · | 0.146µM* | -79.9% | -50.7* | 1.41µM*
COc1ccc(-c2csc(C(O)c3ccc(F)c(F)c3)n2)cc1 (stereo not given) | 13µM* | · | 18.4µM* | -10.4% | 6.0 | -1.1%
CC(=O)Oc1cccc(C2=CC(=O)CC(C)(C)C2=O)c1 | -16.5% | · | -5.3% | -15.4% | -0.6 | 3.1%
S=c1nc[nH]c2c1cnn2Cc1ccccc1 | 3.66µM* | · | 10.3µM* | 0.8% | 34.9 | 6.3%
CC(=NNC(=S)Nc1ccccc1Cl)c1ccccn1 | 0.146µM* | · | 0.013µM* | 2.8% | -102.0* | ?
O=C(c1ccccc1-n1cccn1)N1CCOc2ccc(CN3CCOCC3)cc2C1 | -22.2% | · | 12.4%[9.04 µM] | · | · | ·
COC/C=C/C1=CC2=CC(=O)C(C)(OC(=O)c3cnc4ccccc4n3)C(=O)C2=CN1C1CC1 (stereo not given) | 20.6µM* | -5.3%[12.3 µM] | ? | -5.5% | -13.1 | ?
Fc1ccc(Oc2nc(-c3ccccc3)nnc2C(F)(F)F)cc1 | -24.8% | 2.0% | ? | 7.0% | 4.2 | 2.2%
CCOC(=O)c1cc2cc(OC)ccc2n1C1CCN(CCc2ccccc2)CC1 | ? | · | ? | · | -9.5 | ·
COc1ccc(/C=C2/SC(=S)N(Cc3ccccc3)C2=O)cc1O | -11.1% | · | -27.4% | -89.4% | ? | ?
COc1c2ccoc2cc2oc(=O)ccc12 | -14.1% | -17.8% | -2.1% | -12.6% | -9.3 | -14.3%
CCOc1ncccc1C(=O)Nc1ccc(S(=O)(=O)NC2=NCCCCC2)cc1 | -24.2% | 4.9% | 6.7% | 4.0% | ? | 9.3%
SMILES | DT40 TDP1 no CPT | TDP1 block | DT40 TDP1 CPT | HepG2 tox | IL1B secr inh | TGFb SMAD3 inh
O=C(c1cccs1)N1CCN(Cc2cn[nH]c2-c2ccc(F)cc2F)CC1 | 2.3% | · | -17.9% | -17.4% | -50.6* | -4.2%
O=C(c1ccco1)N1CCN(Cc2nc3ccc([N+](=O)[O-])cc3c(=O)n2-c2ccccc2F)CC1 | 8.2µM* | 3.5% | ? | -23.0% | 69.9 | 4.2%
Cc1cccc(C(=O)N[C@H](C(=O)NCCc2ccc(Cl)cc2)C(C)C)c1 | ? | 0.0% | 4.8% | 0.3% | 40.3 | -2.2%
O=C(O)c1ccc(S(=O)(=O)N2CCCc3ccccc32)cc1 | 1.8% | · | -3.1% | 5.2% | 83.7 | 12.7%
CCCOc1ccc(-c2c(C(=O)N/N=C/c3ccncc3)nnn2-c2nonc2N)cc1 | 22.0% | 2.8% | 1.6% | -25.1% | -53.8* | -3.8%
O=C(c1ccccc1OCc1ccc(Cl)cc1)N1CCN(c2ccccn2)CC1 | ? | 4.3% | 23.1µM* | -4.5% | -18.3 | -18.6%
CCCCc1nnc(NC(=O)CCS(=O)(=O)c2ccc(Cl)cc2)s1 | 7.31µM* | 0.2% | 6.51µM* | -0.4% | 28.8 | -33.3%
CC(C)(C)C(=O)c1cn(CC(=O)NCc2ccc3c(c2)OCO3)c2ccccc12 | 23.1µM* | 5.1% | ? | 13.0% | -20.6 | -2.7%
CCSc1nc(COC(=O)NC)c(COC(=O)NC)n1C | 5.17µM* | · | 2.31µM* | 5.1% | 0.0 | -2.8%

From PubChem BioAssay
